Results taken from PubChem BioAssay AID1259374 (The Scripps Research Institute Molecular Screening Center, 2018).
In all, about 650,000 compounds went through this assay and about 5,900 (0.91%) were called active. This excerpt belongs to a sample that is enriched for actives. Values without a mark were called inactive. Rule as the data show it: active = inhibition above about 50%; inactive = the rest.

target: Microphthalmia-associated transcription factor (Homo sapiens) (UniProt O75030); assay: MITF inhibitors, primary screen, biochemical, AlphaScreen, human (AID 1259374); details: AlphaScreen MITF homodimerization, bead proximity signal; at 2.6 µM; active compounds read high;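 also: 0% = vehicle wells with protein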
Sequence (O75030 whole entry, looked up): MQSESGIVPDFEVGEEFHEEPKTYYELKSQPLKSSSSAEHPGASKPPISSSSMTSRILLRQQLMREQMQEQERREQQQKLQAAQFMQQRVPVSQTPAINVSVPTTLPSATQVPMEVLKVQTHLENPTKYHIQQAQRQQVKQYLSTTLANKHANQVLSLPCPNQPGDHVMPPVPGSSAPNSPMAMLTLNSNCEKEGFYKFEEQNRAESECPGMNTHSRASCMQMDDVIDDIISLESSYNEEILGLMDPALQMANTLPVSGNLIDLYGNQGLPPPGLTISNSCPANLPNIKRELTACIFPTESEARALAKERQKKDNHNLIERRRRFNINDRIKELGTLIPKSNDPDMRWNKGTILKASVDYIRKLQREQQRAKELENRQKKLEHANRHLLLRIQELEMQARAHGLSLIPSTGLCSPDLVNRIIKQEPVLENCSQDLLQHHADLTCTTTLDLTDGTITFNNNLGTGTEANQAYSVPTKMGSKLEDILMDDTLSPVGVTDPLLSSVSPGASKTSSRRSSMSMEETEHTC

SMILES	inhibition
COc1cccc2c1OC1(CCN(C(=O)Cc3cccs3)CC1)OC2	0.59%
O=C(c1ccccc1)N1CCN(CC(O)COc2cccc(Cl)c2)CC1 (configuration not stated)	-18.1%
O=C(NNC(=O)c1ccccn1)NC12CC3CC(CC(C3)C1)C2	5.98%
COc1cc(C(=O)Nc2cnc(NC(=O)c3ccccc3)cc2C)cc(OC)c1OC	12.9%
O=C(c1cccs1)N1CCC(N2CCN(Cc3ccccc3)CC2)CC1	76.7% (active)
COC(=O)c1cccc(NS(=O)(=O)c2ccc3ccccc3c2)c1C	52.5% (active)
COc1ccc(CNCc2cccc(F)c2)c(OC)c1	17.1%
Cc1cc(Cl)c(OCCN2CCOCC2)c(Br)c1	33.1%
CCCS(=O)(=O)N1CCN(Cc2ccccc2Br)CC1	58.2% (active)
CCC(C)c1ccccc1NC(=O)C(C)Cl (configuration not stated)	-5.29%
COCc1nc2ccccc2n1CCc1noc(-c2cccs2)n1	8.99%
CCN(CC)S(=O)(=O)c1ccc(C(=O)NCCO)cc1	-0.2%
COc1ccc(CNC(=O)CC(C)C)cc1	4.41%
Cc1ccc(/C=C2\SC(=S)N(c3cccc(O)c3)C2=O)o1	13.4%
COc1ccccc1C(=O)N/N=C/c1ccc(O)cc1O	23.2%
Cc1ccc(N(C2C=CS(=O)(=O)C2)S(=O)(=O)c2ccc(Br)cc2)cc1 (configuration not stated)	19.4%
O=C1NC(c2ccccc2[N+](=O)[O-])C(C(=O)c2cccs2)C(O)(C(F)(F)F)N1 (configuration not stated)	58.9% (active)
Oc1c(C(Nc2ccccn2)c2ccc(OC(F)F)cc2)ccc2cccnc12 (configuration not stated)	12.2%
O=C(N/N=C/c1cc(Br)ccc1O)c1cc(-c2cccs2)[nH]n1	17.6%
COc1ccccc1-n1cnnc1SCC(=O)Nc1sc2c(c1C#N)CCCC2	-6.73%
COc1cccc(Nc2nnc(Cc3ccc(Cl)cc3)c(=O)[nH]2)c1	10.6%

SMILES	inhibition
Cc1ccc2nc3sc(C(=O)Nc4c[nH]c(=O)[nH]c4=O)c(N)c3cc2c1	0.86%
Cc1ccc(NC(=O)c2ccc(NC(N)=O)cc2)cc1	-11%
Cc1ccc(C(C)C)c(OCCN2CCNCC2)c1	74.9% (active)
CCOC(=O)c1cc(-c2ccc(O)c(OC)c2)no1	-12.8%
COc1ccc(C2CC(=O)C3=C(C2)Nc2ccccc2N(C(=O)c2ccc(Cl)c(Cl)c2)C3c2ccc(C)cc2)cc1 (configuration not stated)	-2.68%
COc1c(S(=O)(=O)N2CCN(Cc3ccccc3)CC2)ccc(Cl)c1Cl	-5.29%
COc1cc(CN2CCN(Cc3ccccc3Cl)CC2)cc(OC)c1OC	74.9% (active)
COc1ccc(CN2CCN(Cc3cccc(Br)c3)CC2)c(OC)c1	72.2% (active)
O=S(=O)(c1ccc(C2Nc3ccc(Cl)cc3C3C=CCC32)cc1)N1CCOCC1 (configuration not stated)	-9.39%
Cn1c(=NC(=O)CCOc2ccccc2)sc2cc(Br)ccc21	3.97%
O=C(NC1CCCCCC1)C1CCN(S(=O)(=O)c2cccc3nsnc23)CC1	-4.57%
c1cncc(CCNc2ccc3ncc(-c4cccc5ccccc45)n3n2)c1	-3.61%
COc1ccc2c(c1)CC(C(=O)Nc1ccc(-c3cn[nH]c3)cc1O[C@H]1CCOC1)CO2 (some centres not stated)	16.3%
CC(C)[C@@H](C(=O)OCC(=O)Nc1cccnc1Cl)N1C(=O)c2ccccc2C1=O	-1.46%
COc1ccc(C(=O)N/N=C/c2c(O)ccc3ccccc23)cc1	16.9%
COc1ccc(/C=N/N2CCN(C)CC2)cc1OCc1ccccc1	21.7%
CCOC(=O)C1C2C=CC3(CN(c4ccc(C)cc4)C(=O)C13)O2 (configuration not stated)	0.13%
COC(=O)Oc1c([N+](=O)[O-])cc2oc(=O)sc2c1[N+](=O)[O-]	59.1% (active)
COc1ccc(OCCCC(=O)Nc2ccccc2)cc1	14.3%
CCCCCCOC(=O)c1cc(C(=O)OCCCCCC)c(C)nc1C	55.6% (active)
Cc1ccc(-c2n[nH]c(CNC(=O)c3cnccn3)n2)cc1	1.68%

SMILES	inhibition
CCCn1c(=O)c(C(=O)NCc2ccc(Cl)cc2)c(O)c2ccccc21	13.8%
O=C(Cn1c(=O)n(Cc2ccc3c(c2)OCO3)c(=O)c2ncccc21)N1CCc2ccccc21	3.95%
CC(C)NC(=O)Nc1ccc(CN2CCN(C)CC2)cc1	-5.21%
CCOC(=O)c1c(NC(=O)c2ccccc2Br)sc2c1CC(C)(C)NC2(C)C	3.37%
O=C(Oc1cccc(OC(=O)c2ccccc2)c1)c1ccccc1	-0.91%
COc1ccc(CN2CCN(C3CCC(C)CC3)CC2)c(OC)c1OC (configuration not stated)	63.1% (active)
Cc1ccc(C(c2cc(Cl)c3cccnc3c2O)N2CCN(c3ccccn3)CC2)cc1 (configuration not stated)	-1.76%
CCCS(=O)(=O)N1CCN(Cc2cccc(Cl)c2)CC1	54.8% (active)
Cc1cc(C)nc(NC(=O)c2ccccc2Br)c1	-3%
O=C(O)C1CSC(c2cccc(I)c2)N1 (configuration not stated)	10%
COc1cccc(OC)c1C(=O)NNC(=O)c1cccc(C)c1O	-15.2%
CCN1CCN(CC(=O)Nc2ccc(N(CC)CC)cc2C)CC1	70.1% (active)
Cc1cc(S(=O)(=O)NCc2ccc3c(c2)OCO3)ccc1-n1cnnn1	11.8%
COc1cc(Nc2nc(Nc3cc(OC)c(OC)c(OC)c3)c3[nH]cnc3n2)cc(OC)c1OC	-7.41%
O=C(OCCN1CCOCC1)c1c(Cl)nc2sccn12	68.3% (active)
COc1cc(-c2cc(C(N)=O)on2)ccc1O	3.55%
O=S(=O)(c1ccc(-c2csc(N3N=C(c4cccs4)CC3c3ccc(F)cc3)n2)cc1)N1CCCCC1 (configuration not stated)	12%
C=CCc1cc(C)ccc1OCC(O)Cn1cnc2ccccc21 (configuration not stated)	4.8%
Cc1ccc(C2SCC(=O)N2c2ccc(C)cc2)cc1 (configuration not stated)	7.57%
OC1CCCN(Cc2cccc(Cl)c2)C1 (configuration not stated)	-10.4%
